One may read the inhibition as the change of the read-out against control, counted positive when it falls.

The target of test [1] is Tyrosine-protein kinase Fyn (Homo sapiens) (UniProt P06241). Conditions: at 1 µM.
Test [2] deals with Tyrosine-protein kinase HCK (Homo sapiens) (UniProt P08631). As to conditions: at 0.1 µM.
Test [3] shares this target. As to conditions: at 1 µM.
Test [4] deals with Insulin-like growth factor 1 receptor (Homo sapiens) (UniProt P08069). Conditions: at 0.1 µM.
Test [5] has the same target. As to conditions: at 1 µM.
The target of test [6] is Insulin receptor (Homo sapiens) (UniProt P06213). As to conditions: at 0.1 µM.
Test [7] shares this target. As to conditions: at 1 µM.
The target in test [8] is Insulin receptor-related protein (Homo sapiens) (UniProt P14616). Conditions: at 0.1 µM.
Sequence of Insulin receptor-related protein (Homo sapiens) (P14616 27-742 limits assumed): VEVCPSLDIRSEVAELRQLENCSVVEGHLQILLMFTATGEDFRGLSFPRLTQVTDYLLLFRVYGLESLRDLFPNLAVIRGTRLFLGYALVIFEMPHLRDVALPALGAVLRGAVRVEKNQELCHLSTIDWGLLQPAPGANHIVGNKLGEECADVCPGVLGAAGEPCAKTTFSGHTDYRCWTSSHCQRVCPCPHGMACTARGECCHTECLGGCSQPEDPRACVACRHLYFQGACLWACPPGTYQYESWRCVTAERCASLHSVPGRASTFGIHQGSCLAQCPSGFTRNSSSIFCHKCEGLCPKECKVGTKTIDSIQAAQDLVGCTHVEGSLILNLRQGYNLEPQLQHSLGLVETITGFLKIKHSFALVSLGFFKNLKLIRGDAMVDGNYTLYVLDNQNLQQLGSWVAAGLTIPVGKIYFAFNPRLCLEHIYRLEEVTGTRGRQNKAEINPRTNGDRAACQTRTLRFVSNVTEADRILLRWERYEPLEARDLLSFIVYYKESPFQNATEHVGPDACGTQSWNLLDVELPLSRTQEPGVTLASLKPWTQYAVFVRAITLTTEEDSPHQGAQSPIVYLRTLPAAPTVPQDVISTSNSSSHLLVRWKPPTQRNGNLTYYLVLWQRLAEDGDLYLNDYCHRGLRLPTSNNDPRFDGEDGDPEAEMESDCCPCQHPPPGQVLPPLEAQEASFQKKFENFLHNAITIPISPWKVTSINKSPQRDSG
Sequence of Insulin receptor-related protein (Homo sapiens) (P14616 747-1297 limits assumed): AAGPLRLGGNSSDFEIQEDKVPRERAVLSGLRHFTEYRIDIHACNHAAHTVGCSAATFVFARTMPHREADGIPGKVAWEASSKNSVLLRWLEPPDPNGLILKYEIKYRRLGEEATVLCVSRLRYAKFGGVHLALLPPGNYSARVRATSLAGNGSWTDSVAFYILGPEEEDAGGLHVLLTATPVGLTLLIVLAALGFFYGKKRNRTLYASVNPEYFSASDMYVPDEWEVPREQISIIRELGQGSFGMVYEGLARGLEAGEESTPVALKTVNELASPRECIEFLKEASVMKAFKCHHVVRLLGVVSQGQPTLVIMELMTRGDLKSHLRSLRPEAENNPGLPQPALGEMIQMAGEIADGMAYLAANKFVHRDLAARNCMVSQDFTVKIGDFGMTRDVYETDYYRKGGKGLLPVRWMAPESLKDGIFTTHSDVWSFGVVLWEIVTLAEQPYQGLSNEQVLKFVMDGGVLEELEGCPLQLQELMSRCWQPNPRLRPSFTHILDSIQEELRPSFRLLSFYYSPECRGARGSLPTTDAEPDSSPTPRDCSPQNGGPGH
Test [9] has the same target. Conditions: at 1 µM.
Test [10] concerns the target T1, Tyrosine-protein kinase ITK/TSK (Homo sapiens) (UniProt Q08881).
T1 sequence (whole entry): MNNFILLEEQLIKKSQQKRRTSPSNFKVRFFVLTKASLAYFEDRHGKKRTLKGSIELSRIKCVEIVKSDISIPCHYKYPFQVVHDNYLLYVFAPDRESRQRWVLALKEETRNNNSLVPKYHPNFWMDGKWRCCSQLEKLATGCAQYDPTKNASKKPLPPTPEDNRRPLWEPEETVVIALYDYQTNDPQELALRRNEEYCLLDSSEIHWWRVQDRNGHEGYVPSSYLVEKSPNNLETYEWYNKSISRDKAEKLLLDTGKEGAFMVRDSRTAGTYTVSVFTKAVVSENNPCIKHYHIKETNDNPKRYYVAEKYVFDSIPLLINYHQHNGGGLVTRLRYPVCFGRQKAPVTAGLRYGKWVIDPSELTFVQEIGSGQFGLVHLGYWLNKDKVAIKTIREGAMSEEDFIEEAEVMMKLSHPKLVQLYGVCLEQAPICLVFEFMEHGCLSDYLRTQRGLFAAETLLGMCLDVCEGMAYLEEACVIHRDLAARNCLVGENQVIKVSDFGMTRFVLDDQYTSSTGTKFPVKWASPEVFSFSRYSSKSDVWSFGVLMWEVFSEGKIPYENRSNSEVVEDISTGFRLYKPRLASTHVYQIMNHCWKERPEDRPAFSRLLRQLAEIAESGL
As to conditions: at 0.1 µM.

Test [11] has as its target T1, Tyrosine-protein kinase ITK/TSK (Homo sapiens). As to conditions: at 1 µM.
Test [12] has as its target Tyrosine-protein kinase JAK1 (Homo sapiens) (UniProt P23458). Conditions: at 0.1 µM.
Test [13] has the same target. Conditions: at 1 µM.
Test [14] addresses Tyrosine-protein kinase JAK2 (Homo sapiens) (UniProt O60674). As to conditions: at 0.1 µM.
The target is the same in test [15]. Conditions: at 1 µM.
Test [16] concerns the target T2, Tyrosine-protein kinase JAK3 (Homo sapiens) (UniProt P52333).
T2 sequence (whole entry): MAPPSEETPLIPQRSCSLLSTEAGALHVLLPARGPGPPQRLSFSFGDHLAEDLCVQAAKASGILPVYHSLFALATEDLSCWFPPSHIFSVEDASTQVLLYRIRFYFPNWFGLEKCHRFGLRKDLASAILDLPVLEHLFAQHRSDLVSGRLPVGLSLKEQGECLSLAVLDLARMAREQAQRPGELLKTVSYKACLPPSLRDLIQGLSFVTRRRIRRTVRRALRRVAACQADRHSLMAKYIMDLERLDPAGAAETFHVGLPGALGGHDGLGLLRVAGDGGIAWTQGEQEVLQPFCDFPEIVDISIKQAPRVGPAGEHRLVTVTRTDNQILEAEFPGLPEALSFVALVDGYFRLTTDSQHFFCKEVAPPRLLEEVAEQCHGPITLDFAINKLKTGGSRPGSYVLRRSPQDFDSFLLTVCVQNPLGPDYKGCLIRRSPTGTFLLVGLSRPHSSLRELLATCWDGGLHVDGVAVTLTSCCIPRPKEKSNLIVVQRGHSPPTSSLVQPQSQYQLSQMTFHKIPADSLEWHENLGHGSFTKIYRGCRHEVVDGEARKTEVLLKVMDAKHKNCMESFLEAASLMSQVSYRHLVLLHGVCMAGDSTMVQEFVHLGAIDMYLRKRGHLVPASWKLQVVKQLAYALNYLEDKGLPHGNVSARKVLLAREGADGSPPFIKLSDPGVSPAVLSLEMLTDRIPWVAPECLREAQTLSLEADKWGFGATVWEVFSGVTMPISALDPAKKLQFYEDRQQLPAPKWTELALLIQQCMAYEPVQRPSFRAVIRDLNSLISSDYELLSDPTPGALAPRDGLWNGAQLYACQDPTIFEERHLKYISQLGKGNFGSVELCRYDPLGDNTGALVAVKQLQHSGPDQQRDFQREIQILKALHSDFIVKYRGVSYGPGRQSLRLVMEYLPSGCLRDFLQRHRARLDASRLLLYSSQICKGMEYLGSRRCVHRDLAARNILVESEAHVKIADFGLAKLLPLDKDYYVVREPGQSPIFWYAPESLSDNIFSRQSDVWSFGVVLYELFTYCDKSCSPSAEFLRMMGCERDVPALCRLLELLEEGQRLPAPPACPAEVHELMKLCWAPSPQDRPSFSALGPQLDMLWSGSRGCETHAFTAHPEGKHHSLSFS
Conditions: at 0.1 µM.

Test [17] concerns the target T2, Tyrosine-protein kinase JAK3 (Homo sapiens). Conditions: at 1 µM.
The target in test [18] is Vascular endothelial growth factor receptor 2 (Homo sapiens) (UniProt P35968). As to conditions: at 0.1 µM.
Test [19] shares this target. As to conditions: at 1 µM.
In test [20] the target is Mast/stem cell growth factor receptor Kit (Homo sapiens) (UniProt P10721). As to conditions: at 0.1 µM.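 Further: values are mean inhibition of KIT, from the GSK PKIS dataset.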
Sequence of Mast/stem cell growth factor receptor Kit (Homo sapiens) (P10721 whole entry): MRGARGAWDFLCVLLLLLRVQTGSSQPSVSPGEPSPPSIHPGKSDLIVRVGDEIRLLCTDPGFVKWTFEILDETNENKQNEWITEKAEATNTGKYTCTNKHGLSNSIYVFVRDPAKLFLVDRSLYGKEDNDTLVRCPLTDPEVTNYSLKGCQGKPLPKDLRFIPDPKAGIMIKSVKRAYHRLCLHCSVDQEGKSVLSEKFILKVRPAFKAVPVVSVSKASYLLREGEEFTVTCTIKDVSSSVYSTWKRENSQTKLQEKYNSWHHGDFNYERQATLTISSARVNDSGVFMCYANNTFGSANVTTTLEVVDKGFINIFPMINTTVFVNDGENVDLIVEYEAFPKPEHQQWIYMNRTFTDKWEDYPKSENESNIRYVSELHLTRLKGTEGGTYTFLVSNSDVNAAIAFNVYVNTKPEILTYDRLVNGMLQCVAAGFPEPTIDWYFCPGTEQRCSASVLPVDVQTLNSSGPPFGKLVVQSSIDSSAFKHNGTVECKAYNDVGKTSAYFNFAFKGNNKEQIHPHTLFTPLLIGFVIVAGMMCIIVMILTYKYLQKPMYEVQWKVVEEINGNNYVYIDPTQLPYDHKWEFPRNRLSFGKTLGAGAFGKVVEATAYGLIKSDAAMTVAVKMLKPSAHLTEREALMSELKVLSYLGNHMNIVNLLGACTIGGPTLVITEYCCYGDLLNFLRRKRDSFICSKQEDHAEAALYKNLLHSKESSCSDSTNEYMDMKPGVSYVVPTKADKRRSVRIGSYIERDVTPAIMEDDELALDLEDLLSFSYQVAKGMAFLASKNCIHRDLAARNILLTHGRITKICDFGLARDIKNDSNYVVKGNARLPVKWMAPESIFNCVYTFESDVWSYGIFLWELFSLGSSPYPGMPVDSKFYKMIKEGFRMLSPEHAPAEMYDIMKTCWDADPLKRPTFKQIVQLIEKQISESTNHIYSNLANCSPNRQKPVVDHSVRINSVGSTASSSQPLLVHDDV

Sequence of Tyrosine-protein kinase HCK (Homo sapiens) (P08631 2-526 limits assumed): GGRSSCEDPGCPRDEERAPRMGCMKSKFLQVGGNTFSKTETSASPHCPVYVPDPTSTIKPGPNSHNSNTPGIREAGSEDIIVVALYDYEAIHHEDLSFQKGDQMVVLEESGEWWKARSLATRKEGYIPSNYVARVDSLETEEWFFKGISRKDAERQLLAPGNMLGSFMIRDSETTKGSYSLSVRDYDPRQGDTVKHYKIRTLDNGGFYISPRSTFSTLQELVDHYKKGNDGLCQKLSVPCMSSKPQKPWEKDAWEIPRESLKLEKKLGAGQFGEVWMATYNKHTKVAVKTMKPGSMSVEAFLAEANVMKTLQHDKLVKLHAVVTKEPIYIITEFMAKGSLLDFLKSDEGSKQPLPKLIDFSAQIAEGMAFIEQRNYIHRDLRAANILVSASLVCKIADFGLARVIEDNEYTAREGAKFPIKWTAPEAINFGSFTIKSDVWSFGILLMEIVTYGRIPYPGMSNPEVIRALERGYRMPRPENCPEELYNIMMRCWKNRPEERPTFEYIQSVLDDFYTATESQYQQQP
Sequence of Tyrosine-protein kinase JAK1 (Homo sapiens) (P23458 whole entry): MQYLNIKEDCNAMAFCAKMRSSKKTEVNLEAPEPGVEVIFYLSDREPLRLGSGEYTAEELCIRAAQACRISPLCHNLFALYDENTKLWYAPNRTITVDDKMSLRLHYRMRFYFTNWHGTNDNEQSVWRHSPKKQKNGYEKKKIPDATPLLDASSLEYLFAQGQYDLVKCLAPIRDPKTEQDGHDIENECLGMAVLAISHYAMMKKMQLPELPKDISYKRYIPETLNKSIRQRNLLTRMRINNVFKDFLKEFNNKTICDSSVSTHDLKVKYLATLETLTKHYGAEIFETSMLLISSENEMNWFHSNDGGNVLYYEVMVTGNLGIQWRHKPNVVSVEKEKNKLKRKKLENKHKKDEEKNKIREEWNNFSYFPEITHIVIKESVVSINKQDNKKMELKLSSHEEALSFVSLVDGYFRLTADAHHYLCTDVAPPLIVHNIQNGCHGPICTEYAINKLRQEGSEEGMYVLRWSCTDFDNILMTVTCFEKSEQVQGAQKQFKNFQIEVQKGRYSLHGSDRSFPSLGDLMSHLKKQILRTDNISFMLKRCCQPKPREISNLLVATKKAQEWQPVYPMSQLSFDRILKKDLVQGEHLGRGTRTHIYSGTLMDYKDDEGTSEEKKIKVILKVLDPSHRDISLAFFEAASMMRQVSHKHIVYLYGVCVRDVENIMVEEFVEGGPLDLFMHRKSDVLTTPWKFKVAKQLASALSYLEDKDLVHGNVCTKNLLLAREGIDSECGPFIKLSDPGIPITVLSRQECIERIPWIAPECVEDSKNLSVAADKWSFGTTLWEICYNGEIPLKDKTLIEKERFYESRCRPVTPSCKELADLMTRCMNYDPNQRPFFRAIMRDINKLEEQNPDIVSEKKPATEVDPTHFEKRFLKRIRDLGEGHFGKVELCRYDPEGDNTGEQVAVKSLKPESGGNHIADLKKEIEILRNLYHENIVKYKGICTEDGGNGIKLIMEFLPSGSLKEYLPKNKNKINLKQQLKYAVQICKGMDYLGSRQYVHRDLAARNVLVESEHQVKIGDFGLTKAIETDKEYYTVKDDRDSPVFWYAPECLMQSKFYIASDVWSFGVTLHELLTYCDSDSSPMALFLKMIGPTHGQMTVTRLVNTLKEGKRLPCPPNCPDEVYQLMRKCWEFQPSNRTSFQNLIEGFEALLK
Sequence of Tyrosine-protein kinase Fyn (Homo sapiens) (P06241 2-537 limits assumed): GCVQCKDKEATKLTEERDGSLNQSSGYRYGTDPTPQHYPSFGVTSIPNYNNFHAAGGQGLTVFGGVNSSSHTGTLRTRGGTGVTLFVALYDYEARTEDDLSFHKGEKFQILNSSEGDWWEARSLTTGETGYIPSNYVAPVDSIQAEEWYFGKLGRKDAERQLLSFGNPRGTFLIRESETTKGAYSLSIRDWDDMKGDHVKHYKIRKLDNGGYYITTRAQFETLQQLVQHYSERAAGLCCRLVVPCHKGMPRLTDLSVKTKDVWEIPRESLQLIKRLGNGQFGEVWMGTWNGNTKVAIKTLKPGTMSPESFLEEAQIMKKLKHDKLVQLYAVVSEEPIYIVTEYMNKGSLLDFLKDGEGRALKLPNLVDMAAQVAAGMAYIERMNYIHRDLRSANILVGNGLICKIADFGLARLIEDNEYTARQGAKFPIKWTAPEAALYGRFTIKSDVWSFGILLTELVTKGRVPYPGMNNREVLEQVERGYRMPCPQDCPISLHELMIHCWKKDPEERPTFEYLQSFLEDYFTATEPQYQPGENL

For `[O-][S+]1CCN(Cc2ccc(-c3ccc4ncnc(Nc5ccc(OCc6cccc(F)c6)c(Cl)c5)c4c3)o2)CC1`, the inhibition in test [1] is 6%; in test [2], 6.09%; in [3], 9.6%; in test [4], 3.08%; in test [5] it was 5.73%; in [6], 5.28%. Moreover, the inhibition in [7] was 4.61%; in test [8], 2.99%; in [9], 3.54%; in [10] it was 1.07%; in test [11], 2.41%; in [12] it was 6.24%. The inhibition is 9.08% in [13]; 1.51% in test [14]; 1.04% in [15]; -1.66% in test [16]; -0.12% in test [17]; 5.24% in test [18]. Also, the inhibition stood at 7.82% in [19] and 4.47% in [20].
As for `CNC(=O)c1cc(-c2ccc(F)cc2)cc(-c2ccc(S(=O)(=O)N3CCCC3)cc2)c1N`, the inhibition in [1] came to 5.48%; in test [2], 2.71%; in test [3] it was 3.16%; in test [4], 0.57%; in [5] it was 1.32%; in test [6], 4.78%. Further, the inhibition in test [7] is 5.39%; in test [8], -0.17%; in [9], 1.33%; in test [10], 1.41%; in test [11], 0.87%; in [12], 0.17%. Moreover, the inhibition is 1.74% in test [13]; 1.75% in [14]; 3.18% in test [15]; -1.74% in test [16]; -0.38% in test [17]; 1.67% in test [18]. In addition, the figures for the inhibition in test [19] and in [20] were 6.2% and 3.86%, respectively.
On to `NS(=O)(=O)c1ccc(Nc2ncc(-c3ccccc3)o2)cc1`, for which the inhibition in test [1] came to 5.41%; in [2], 4.43%; in test [3], 10.7%; in test [4], 3.39%; in test [5], 3.81%; in [6], 2.2%. Also, the inhibition in test [7] was 4.14%; in [8] it was 3.04%; in [9], 1.16%; in [10], 1.19%; in test [11], 2.34%; in [12], 3.09%. The inhibition in test [13] is 5.63%; in test [14], 0.87%; in test [15], 3.74%; in test [16] it was -0.66%; in test [17], 3.55%; in test [18] it was 6.16%. Also, the figures for the inhibition in test [19] and in test [20] were 23.6% and 38.7%, respectively.
For `CS(=O)(=O)CCNCc1coc(-c2ccc3ncnc(Nc4ccc(OCc5ccccc5)cc4)c3c2)c1`, the inhibition in [1] is 12.2%; in test [2], 4.78%; in test [3] it was 9.64%; in test [4], 0.62%; in [5], 2.16%; in [6], 3.09%. In addition, the inhibition in test [7] is 2.56%; in [8] it was -0.04%; in test [9] it was 3.03%; in test [10] it was 0.65%; in test [11], 1.57%; in [12], -1.63%. Also, the inhibition in test [13] is 0.69%; in test [14], 1.12%; in test [15] it was 1.93%; in [16] it was -1.53%; in [17], 0.54%; in test [18], 4.63%. Moreover, the inhibition in test [19] is 7.45%; in test [20], -0.21%.
For the compound `CC(=O)Nc1cccc(C#Cc2cncnc2Nc2ccc(OCc3cccc(F)c3)c(Cl)c2)c1`, the inhibition came out at 5.51% in [1]; 5.81% in test [2]; 9.29% in test [3]; 1.84% in test [4]; 2.53% in [5]; 3.44% in test [6]. The inhibition in [7] was 1.06%; in [8], 2.25%; in [9], 1.77%; in test [10], 1.8%; in test [11] it was 2.79%; in [12] it was 6.03%. Besides, the inhibition came to 3.66% in test [13]; 4.37% in [14]; 6.59% in test [15]; 0.59% in test [16]; 4.13% in test [17]; 9.03% in test [18]. Further, the inhibition is 12.6% in test [19] and 1.83% in [20].
As to `COc1ccc2[nH]c3c4[nH]c5ccc(OC)cc5c4c4c(c3c2c1)C(=O)NC4=O`, the inhibition in test [1] is 19%; in test [2], 20.1%; in test [3] it was 75.6%; in [4], 5.28%; in test [5], 4.22%; in test [6] it was 6.91%. In addition, the inhibition in test [7] was found to be 10.3%; in test [8] it was 3.27%; in test [9], 6.93%; in [10] it was 1.85%; in [11], 6.11%; in test [12], 0.96%. In addition, the inhibition was 5.89% in [13]; -0.61% in test [14]; -1.31% in [15]; -1.14% in test [16]; 12.8% in test [17]; 42.5% in test [18]. Moreover, the inhibition is 68.3% in test [19] and 31.3% in [20].

(Values after ChEMBL document CHEMBL1961873, “Compounds: GSK PKIS; Assays: Nanosyn kinase panel” (2012).)
